These results are taken from the supplement of paper PMC9794691.

Assay [1] has as its system H1975. The assay is described as follows: area under confluence curve of osimertinib + compound combination regimen (DTP regrowth); compare to osimertinib-only DTP control AUC of the same experiment (AUC (confluence x time, arbitrary)). In short, it runs like this:
(§1)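 EGFR-mutant NSCLC lines went into 48-well plates at 20,000–30,000 cells/well in RPMI 1640 with 10% FBS and were kept at 37 °C, 5% CO2. Cells got either the EGFR inhibitor plus a fixed-dose test compound from the start through the persister stage (10–21 days) and then drug-free medium, or the inhibitor alone followed by the test compound. Medium was changed every 3–4 days until wells given only the inhibitor regrew to confluence. The endpoint was the area under the IncuCyte confluence–time curve, calculated in Prism and reported as the median of triplicates where available.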

Assay [2] deals with HCC2279. The description is as above. In short, it runs like this: as §1
Assay [3] relates to HCC2935. The assay is described as above. In short, it runs like this:
as §1

The test system of assay [4] is HCC4006. The description is as above. In short, it runs like this: as §1
Assay [5] deals with HCC827. The assay is described as above. In short, it runs like this:
as §1

The test system of assay [6] is II-18. The description is as above. In outline:
as §1

Assay [7] deals with H1975. The assay is described as follows: area under confluence curve of compound monotherapy; compare to DMSO control AUC of the same experiment (AUC (confluence x time, arbitrary)). Conditions: 1000 nM. In outline:
(§2)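 Adenocarcinoma lines were grown in RPMI 1640 with 10% FBS at 37 °C and 5% CO2, seeded at 20,000–30,000 cells/well in 48-well plates, and treated the next day with test compound alone at one dose: 1 uM or the highest dose giving <50% parental inhibition. Every 3–4 days the wells were washed with PBS and the drug was refreshed, and medium was drug-free from the DTP stage (10–21 days). IncuCyte tracked confluence until wells given only an EGFR inhibitor regrew. Area under the confluence curve was calculated in Prism, taking the median of triplicates where run, and set beside the vehicle value from the same experiment.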

Assay [8] relates to HCC2279. The description is as above. Conditions: 1000 nM. In outline:
as §2

Assay [9] concerns HCC2935. The assay is described as above. Conditions: 1000 nM. In short, it runs like this: as §2
The test system of assay [10] is HCC4006. Described as above. Conditions: 1000 nM. In short, it runs like this:
as §2

For assay [11], the system named is HCC827. The description is as above. Conditions: 1000 nM. In outline: as §2
The test system of assay [12] is II-18. Described as above. Conditions: 1000 nM. In outline: as §2

Take `C[C@@H](Oc1cc(-c2cnn(C3CCNCC3)c2)cnc1N)c1c(Cl)ccc(F)c1Cl` [Crizotinib] + C=CC(=O)Nc1cc(Nc2nccc(-c3cn(C)c4ccccc34)n2)c(OC)cc1N(C)CCN(C)C [osimertinib]: the “area under confluence curve” value was determined as 9770 in assay [1] (test compound dose 1000 nM, dosing schedule: sequential, osimertinib-only DTP control AUC in same experiment: 22968, DMSO control AUC in same experiment: 15857); 9330 in [1] (test compound dose 1000 nM, dosing schedule: upfront, osimertinib-only DTP control AUC in same experiment: 27164, DMSO control AUC in same experiment: 15857); 23100 in assay [2] (test compound dose 1000 nM, dosing schedule: sequential, osimertinib-only DTP control AUC in same experiment: 26096, DMSO control AUC in same experiment: 14404); 32900 in assay [2] (test compound dose 1000 nM, dosing schedule: upfront, osimertinib-only DTP control AUC in same experiment: 33120, DMSO control AUC in same experiment: 14404); 21400 in assay [3] (test compound dose 1000 nM, dosing schedule: sequential, osimertinib-only DTP control AUC in same experiment: 22314, DMSO control AUC in same experiment: 19215); 33400 in assay [3] (test compound dose 1000 nM, dosing schedule: upfront, osimertinib-only DTP control AUC in same experiment: 29846, DMSO control AUC in same experiment: 19215). The “area under confluence curve” value in assay [4] (test compound dose 1000 nM, dosing schedule: sequential, osimertinib-only DTP control AUC in same experiment: 12791, DMSO control AUC in same experiment: 18415) is 12500; in assay [4] (test compound dose 1000 nM, dosing schedule: upfront, osimertinib-only DTP control AUC in same experiment: 17269, DMSO control AUC in same experiment: 18415), 13000; in [5] (test compound dose 1000 nM, dosing schedule: sequential, osimertinib-only DTP control AUC in same experiment: 15330, DMSO control AUC in same experiment: 21320), 10400; in [5] (test compound dose 1000 nM, dosing schedule: upfront, osimertinib-only DTP control AUC in same experiment: 20798, DMSO control AUC in same experiment: 21320), 15000; in [6] (test compound dose 1000 nM, dosing schedule: sequential, osimertinib-only DTP control AUC in same experiment: 8624, DMSO control AUC in same experiment: 11834) it was 1450; in [6] (test compound dose 1000 nM, dosing schedule: upfront, osimertinib-only DTP control AUC in same experiment: 10856, DMSO control AUC in same experiment: 11834) it was 10800.

`C[C@@H](Nc1cc(F)cc(F)c1)c1cc(C(=O)N(C)C)cc2c(=O)cc(N3CCOCC3)oc12` + C=CC(=O)Nc1cc(Nc2nccc(-c3cn(C)c4ccccc34)n2)c(OC)cc1N(C)CCN(C)C [osimertinib]: the “area under confluence curve” value in assay [1] (test compound dose 1000 nM, dosing schedule: sequential, osimertinib-only DTP control AUC in same experiment: 15943, DMSO control AUC in same experiment: 20657) was 8220; in [1] (test compound dose 1000 nM, dosing schedule: upfront, osimertinib-only DTP control AUC in same experiment: 27804, DMSO control AUC in same experiment: 20657), 13700; in assay [2] (test compound dose 1000 nM, dosing schedule: sequential, osimertinib-only DTP control AUC in same experiment: 21824, DMSO control AUC in same experiment: 29252), 8080; in assay [2] (test compound dose 1000 nM, dosing schedule: upfront, osimertinib-only DTP control AUC in same experiment: 43517, DMSO control AUC in same experiment: 29252) it was 21600; in [3] (test compound dose 1000 nM, dosing schedule: sequential, osimertinib-only DTP control AUC in same experiment: 6271, DMSO control AUC in same experiment: 13875), 5860; in assay [3] (test compound dose 1000 nM, dosing schedule: upfront, osimertinib-only DTP control AUC in same experiment: 10360, DMSO control AUC in same experiment: 13875) it was 5800. For the same compound, the “area under confluence curve” value in assay [4] (test compound dose 1000 nM, dosing schedule: sequential, osimertinib-only DTP control AUC in same experiment: 19238, DMSO control AUC in same experiment: 16638) came to 10300; in [4] (test compound dose 1000 nM, dosing schedule: upfront, osimertinib-only DTP control AUC in same experiment: 21234, DMSO control AUC in same experiment: 16638) it was 5440; in assay [5] (test compound dose 1000 nM, dosing schedule: sequential, osimertinib-only DTP control AUC in same experiment: 8266, DMSO control AUC in same experiment: 27404) it was 3540; in assay [5] (test compound dose 1000 nM, dosing schedule: upfront, osimertinib-only DTP control AUC in same experiment: 13929, DMSO control AUC in same experiment: 27404), 3910; in [6] (test compound dose 1000 nM, dosing schedule: sequential, osimertinib-only DTP control AUC in same experiment: 21014, DMSO control AUC in same experiment: 18482) it was 12100; in assay [6] (test compound dose 1000 nM, dosing schedule: upfront, osimertinib-only DTP control AUC in same experiment: 27084, DMSO control AUC in same experiment: 18482) it was 10200.

As to `COc1cc(CCc2cc(NC(=O)c3ccc(N4CC(C)NC(C)C4)cc3)n[nH]2)cc(OC)c1` (stereo not given), the “area under confluence curve” value in assay [7] (DMSO control AUC in same experiment: 14522) worked out at 17400; in assay [8] (DMSO control AUC in same experiment: 29252), 28700; in assay [9] (DMSO control AUC in same experiment: 11459) it was 11000; in assay [10] (DMSO control AUC in same experiment: 16794), 15300; in [11] (DMSO control AUC in same experiment: 43928), 46400; in assay [12] (DMSO control AUC in same experiment: 23373) it was 19700.

In the case of `CCn1nc(C2CCN(C(=O)CCO)CC2)nc1-c1cnc(N)c(-c2nnc(C(C)(C)C)o2)n1`, the “area under confluence curve” value in [7] (DMSO control AUC in same experiment: 20657) was found to be 18200; in assay [8] (DMSO control AUC in same experiment: 9426), 11400; in assay [9] (DMSO control AUC in same experiment: 13875) it was 11700; in assay [10] (DMSO control AUC in same experiment: 16638) it was 17000; in [11] (DMSO control AUC in same experiment: 27404), 27500; in [12] (DMSO control AUC in same experiment: 18482) it was 14200.

For `COC(=O)c1ccc([C@H]2c3[nH]c4ccccc4c3C[C@H](C(=O)OC)N2C(=O)CCl)cc1` + C=CC(=O)Nc1cc(Nc2nccc(-c3cn(C)c4ccccc34)n2)c(OC)cc1N(C)CCN(C)C [osimertinib], the “area under confluence curve” value in [1] (test compound dose 100 nM, dosing schedule: sequential, osimertinib-only DTP control AUC in same experiment: 9919, DMSO control AUC in same experiment: 26010) was found to be 7660; in assay [1] (test compound dose 100 nM, dosing schedule: upfront, osimertinib-only DTP control AUC in same experiment: 15327, DMSO control AUC in same experiment: 26010), 13400; in assay [2] (test compound dose 100 nM, dosing schedule: sequential, osimertinib-only DTP control AUC in same experiment: 11520, DMSO control AUC in same experiment: 9426), 13900; in assay [2] (test compound dose 100 nM, dosing schedule: upfront, osimertinib-only DTP control AUC in same experiment: 21942, DMSO control AUC in same experiment: 9426), 20100; in assay [3] (test compound dose 100 nM, dosing schedule: sequential, osimertinib-only DTP control AUC in same experiment: 9121, DMSO control AUC in same experiment: 11459), 5900; in assay [3] (test compound dose 100 nM, dosing schedule: upfront, osimertinib-only DTP control AUC in same experiment: 12748, DMSO control AUC in same experiment: 11459), 6780. Moreover, the “area under confluence curve” value in assay [4] (test compound dose 100 nM, dosing schedule: sequential, osimertinib-only DTP control AUC in same experiment: 19238, DMSO control AUC in same experiment: 16638) came out at 19000; in [4] (test compound dose 100 nM, dosing schedule: upfront, osimertinib-only DTP control AUC in same experiment: 21234, DMSO control AUC in same experiment: 16638), 21000; in assay [5] (test compound dose 100 nM, dosing schedule: sequential, osimertinib-only DTP control AUC in same experiment: 25096, DMSO control AUC in same experiment: 35394), 6740; in assay [5] (test compound dose 100 nM, dosing schedule: upfront, osimertinib-only DTP control AUC in same experiment: 27382, DMSO control AUC in same experiment: 35394), 27100; in assay [6] (test compound dose 100 nM, dosing schedule: sequential, osimertinib-only DTP control AUC in same experiment: 3520, DMSO control AUC in same experiment: 13556) it was 183; in [6] (test compound dose 100 nM, dosing schedule: upfront, osimertinib-only DTP control AUC in same experiment: 6532, DMSO control AUC in same experiment: 13556) it was 1800.

As to `C[C@@]1(C(=O)Nc2ccc(F)nc2)CCCN1c1nc(Nc2cc(C3CC3)n[nH]2)c2cccn2n1` + C=CC(=O)Nc1cc(Nc2nccc(-c3cn(C)c4ccccc34)n2)c(OC)cc1N(C)CCN(C)C [osimertinib], the “area under confluence curve” value worked out at 13500 in assay [1] (test compound dose 100 nM, dosing schedule: sequential, osimertinib-only DTP control AUC in same experiment: 22617, DMSO control AUC in same experiment: 16540); 12500 in [1] (test compound dose 100 nM, dosing schedule: upfront, osimertinib-only DTP control AUC in same experiment: 28291, DMSO control AUC in same experiment: 16540); 24200 in [2] (test compound dose 100 nM, dosing schedule: sequential, osimertinib-only DTP control AUC in same experiment: 26096, DMSO control AUC in same experiment: 14404); 34700 in [2] (test compound dose 100 nM, dosing schedule: upfront, osimertinib-only DTP control AUC in same experiment: 33120, DMSO control AUC in same experiment: 14404); 22300 in [3] (test compound dose 100 nM, dosing schedule: sequential, osimertinib-only DTP control AUC in same experiment: 22314, DMSO control AUC in same experiment: 19215); 22200 in assay [3] (test compound dose 100 nM, dosing schedule: upfront, osimertinib-only DTP control AUC in same experiment: 29846, DMSO control AUC in same experiment: 19215). The “area under confluence curve” value amounted to 11000 in [4] (test compound dose 100 nM, dosing schedule: sequential, osimertinib-only DTP control AUC in same experiment: 12791, DMSO control AUC in same experiment: 18415); 9040 in assay [4] (test compound dose 100 nM, dosing schedule: upfront, osimertinib-only DTP control AUC in same experiment: 17269, DMSO control AUC in same experiment: 18415); 12600 in [5] (test compound dose 100 nM, dosing schedule: sequential, osimertinib-only DTP control AUC in same experiment: 15330, DMSO control AUC in same experiment: 21320); 23300 in assay [5] (test compound dose 100 nM, dosing schedule: upfront, osimertinib-only DTP control AUC in same experiment: 20798, DMSO control AUC in same experiment: 21320); 533 in [6] (test compound dose 100 nM, dosing schedule: sequential, osimertinib-only DTP control AUC in same experiment: 8624, DMSO control AUC in same experiment: 11834); 1400 in assay [6] (test compound dose 100 nM, dosing schedule: upfront, osimertinib-only DTP control AUC in same experiment: 10856, DMSO control AUC in same experiment: 11834).
